Results reported in PubChem BioAssay AID2685 (National Center for Advancing Translational Sciences (NCATS), 2010).
Values joined by “and” are separate entries in the source; they are usually repeats but may differ in a detail not shown here. Equal values may be shown once. Out of some 320,000 compounds screened, about 2,100 (0.66%) were called active. Inconclusive results (about 53%) are left out. The sample holds actives, similar compounds and a random draw of the others, so the mix is not that of the screen. Calls come from the whole dose curve; as a rule, active = well fitted inhibition curve with a large enough effect in the signal ratio, with a control signal flat (not every such curve was filed as active); inconclusive = small, poorly fitted or top-dose-only effect, or effect the other way, or a change in a side signal; inactive = flat fitted curve, though single readings scatter; the % refers to the signal ratio.

assay: qHTS Assay for Lipid Storage Modulators in Drosophila S3 Cells; conditions: BODIPY lipid droplet fluorescence, 18-24 h, cells fed with added oleic acid; cell number change: measured here: cell count max response; series mostly up to 46.1 µM; lipid storage change, negative = inhibition: at the top concentration;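 for cell number change: cells counted by Cell Tracker Red CMTPX staining in the red channel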; for lipid storage change, negative = inhibition: % is set by controls: 0 for no effect and ±100 for the full control effect
How it was run: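 Drosophila S3 cells got compounds at several concentrations plus oleic acid (400 uM solution). Laser-scanning cytometry with 488 nm excitation read lipid droplets at 500-530 nm and cells at 575-640 nm. Percent activity was relative to 20 uM Triacsin C.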
Potency is the fitted concentration of half-maximal effect.

Compound	outcome	cell number change [%]	lipid storage change, negative = inhibition	Potency
Cc1ccc(C(=O)c2c(NC(=O)CSc3nnc(N)s3)sc3c2CCCC3)cc1	–	-2.02	–	18.4 µM (active)
C=CCOC(=O)C1=C(C)NC(=O)NC1c1cc2c(cc1Br)OCO2 (stereo unspecified)	–	-17.1	-3.77% (inactive)	–
O=C(CSc1ccccc1)NCc1ccco1	–	-1.34	6.48% (inactive)	–
CC(C(=O)NCCc1ccc(Cl)cc1)n1c(=O)c2cccn2c2cccnc21 (stereo unspecified)	–	-6.73	–	0.517 µM (active)
CC(=O)C1=C(O)C(=O)N(CCc2c[nH]c3ccccc23)C1c1ccc(O)cc1 (stereo unspecified)	inactive	-2.81	–	–
Cc1cccc(NC(=O)NNC(=O)c2ccc(C)c([N+](=O)[O-])c2)c1	–	11.9	10.7% (inactive)	–
COc1ccc(Cl)cc1C(=O)Nc1ccccc1N1CCCCC1	–	5.02	24.2% (inactive)	–
CC(NC(=O)c1ccc(Br)cc1)C(=O)NC1=NCCS1 (stereo unspecified)	–	5.62	-5.54% [at 9.22 µM] (inactive)	–
Cc1ccc(COc2cccc(/C=N/NC(=O)c3nnn(-c4nonc4N)c3C)c2)cc1	–	50	–	20.6 µM (active)
CC1CCCCN1Cc1c(O)ccc2c(=O)c(-c3ccc(Cl)cc3Cl)coc12 (stereo unspecified)	–	-3.44	0.45% (inactive)	–
Cn1c(SCC(=O)Nc2ccc3nc(SCC(=O)NC4CC4)sc3c2)nnc1-c1ccccc1	–	-15	-1.58% (inactive)	–
COc1ccc(NC(=O)CN(C)C(=O)c2cn(-c3ccccc3)nc2-c2ccc(F)cc2)cc1	–	-10.6	-10.5% (inactive)	–
CCN(CC)c1ccc(/C=N/Nc2ccccc2)c(O)c1	–	-10.7	6.59% (inactive)	–
O=C(N/N=C1\CCCCc2ccccc21)c1ccccn1	–	8.38	4.38% (inactive)	–
CC(=O)OCCn1c(C)[n+](CCOC(C)=O)c2cc(Cl)c(Cl)cc21	–	13.2	3.84% (inactive)	–
O=S(=O)(NC(=NCc1ccccc1)c1ccccc1)c1ccc(Br)cc1	–	2.37	-17.1% (inactive)	–
CC1(c2ccc(OCC#N)cc2)C=C(c2ccc(OCC#N)cc2)n2nc(C(F)(F)F)nc2N1 (stereo unspecified)	–	-2.27	-10.8% (inactive)	–
O=C(c1ccccc1Br)N1CCCC(c2nc(-c3cccs3)no2)C1 (stereo unspecified)	inactive	–	–	–
CC(C)CN(CC(C)C)C(=O)COn1nnc2ccc(S(=O)(=O)N3CCOCC3)cc21	–	3.81	4.64% (inactive)	–
COc1ccc(CCNc2c(C=O)c(=O)[nH]c3ccccc23)cc1OC	inactive	–	–	–
CCCN(CCC)S(=O)(=O)c1ccc2c(c1)CCCN2C(C)=O	–	-13.4	13.4% (inactive)	–
O=C(COC(=O)C1CCN(c2ccc(C(F)(F)F)cn2)CC1)NCc1ccc(Cl)cc1Cl	–	7.81	-2.28% (inactive)	–
Cc1cc(NC(=O)c2ocnc2C)no1	inactive	-15.2	–	–

Compound	outcome	cell number change [%]	lipid storage change, negative = inhibition	Potency
Cn1cc(CN2CCCC(CNC(=O)c3ccc4c(c3)OCO4)C2)c2ccccc21 (stereo unspecified)	–	-1.43	13.4% (inactive)	–
C=CCSc1nc(=O)n2ccccc2n1	–	–	7.71% (inactive)	–
O=C1NCCn2ccc(=O)cc21	–	4.17	3.98% (inactive)	–
CCCCNC(=O)[C@]1(C)CCC[C@@]2(C)C3CC[C@@]4(C)C[C@]3(CCC21)CC4=O (stereo partly specified)	–	-24.2	–	0.651 µM (active)
CCOC(=O)C1=C(Nc2ccccc2)CC(C)(O)C(C(=O)OCC)C1c1ccc(Cl)cc1 (stereo unspecified)	–	12.7	–	1.16 µM (active)
CC(=O)c1cccc(NC(=O)c2ccc(OC3CSC3)cc2)c1	–	14.6	-2.44% (inactive)	–
Cc1ccc(S(=O)(=O)Cc2cc(F)c([N+](=O)[O-])cc2[N+](=O)[O-])cc1	–	20.1	–	0.411 µM (active)
CCC1CN(C(=O)N2CCC(C(=O)NCCc3ccccc3OC)CC2)c2ccccc2O1 (stereo unspecified)	–	13.3	–	6.51 µM (active)
CCOC(=O)Cc1csc(NC(=S)NC(=O)c2cc(OC)c(OC)c(OC)c2)n1	–	-1.2	-6.87% (inactive)	–
CC(C)Sc1nc2c(cnn2-c2ccc(F)cc2)c(=O)[nH]1	inactive	–	–	–
COc1cccc(CNC(=O)c2ccc(NC(=O)CC3SC(N4CCCCC4)=NC3=O)cc2)c1 (stereo unspecified)	inactive	11.7	–	–
Cc1[nH]c2ccccc2c1SCC(=O)N1CCC(C)CC1	–	-5.95	-7.23% (inactive)	–
O=C(c1ccccc1)N1CCN(c2ncnc3c2cnn3-c2ccccc2)CC1	–	-7.55	-12.6% (inactive)	–
O=C(C(c1ccccc1)c1ccccc1)N1CC[C@@]2(O)CCCC[C@H]2C1	–	-2.81	-7.45% (inactive)	–
COc1ccc(/C=C/c2c([N+](=O)[O-])c(=O)n(C)c(=O)n2C)cc1OC	–	-10.8	7.09% (inactive)	–
Cc1onc(-c2ccccc2)c1CNS(=O)(=O)c1cccc(Br)c1	–	12	8.41% (inactive)	–
COc1ccc(NS(=O)(=O)c2ccc(NC(C)=O)cc2)c(OC)c1	–	0.633	5.93% (inactive)	–
CCN(CC)S(=O)(=O)c1ccc(OCC(=O)NC(=O)c2ccccc2OC)c([N+](=O)[O-])c1	–	2.39	-8.1% (inactive)	–
CN1/C(=C\C=Nc2ccc3ccccc3c2)C(C)(C)c2ccccc21	–	6.9	-22.9% (inactive)	–
CC(=O)NNc1[nH]c2c(c(=O)c1[N+](=O)[O-])c(=O)n(C)c(=O)n2C	–	-5.05	-5.91% (inactive)	–
C/C(=N\Nc1ccc([N+](=O)[O-])cc1)c1ccc2c(c1)OCO2	inactive	-16.9	–	–
CN(Cc1ccco1)c1ncnc2ccc(-c3ccoc3)cc12	–	–	–	-1.69% and -0.798%
CC(=O)c1c(C)[nH]c(C(=O)Nc2ccc3c(c2)OCCO3)c1C	–	-13.3	13.6% (inactive)	–

Compound	outcome	cell number change [%]	lipid storage change, negative = inhibition	Potency
COc1cccc(NC(=O)C(Cc2ccccc2)n2cccc2)c1 (stereo unspecified)	–	23.9	15% (inactive)	–
CN1CCS/C1=C/C=C1\SC(=S)N(CC(=O)O)C1=O	–	-4.93	13.2% (inactive)	–
CCOC(=O)CN1NC2(CCC(C)CC2)NC1=S (stereo unspecified)	–	16.5	–	18.4 µM (active)
CCn1c(SCc2cc(=O)n3ccsc3n2)nc2ccccc21	–	0.881	4.55% (inactive)	–
N=C(N)Sc1nc(N2CCCCC2)nc(N2CCCCC2)n1	–	2.17	-23.5% (inactive)	–
Cc1occc1C(=O)N1CCN(S(C)(=O)=O)CC1	–	15.2	1.26% (inactive)	–
Clc1ccc(-n2ncc3c(NCc4cccnc4)ncnc32)cc1Cl	–	-22.6	–	13 µM (active)
O=C(NC1CCCCC1)C(c1ccc(F)cc1)N(Cc1ccco1)C(=O)CN1C(=O)c2ccccc2S1(=O)=O (stereo unspecified)	–	11.1	-10.1% (inactive)	–
O=C(O)C1CCC(=O)N1Cc1ccccc1Cl (stereo unspecified)	–	-9.84	-7.87% (inactive)	–
Cc1cccc(CSc2nnc([C@@H]3CCCN3C(=O)OC(C)(C)C)o2)c1	–	6.08	0.387% (inactive)	–
Cc1ccc(CN2CCN(Cc3c[nH]c4ccccc34)CC2CCO)o1 (stereo unspecified)	–	12.4	-12.5% (inactive)	–
CCOC(=O)c1csc(NC(=O)c2cccs2)n1	–	-11.6	–	20.6 µM (active)
CCn1cc(SCC(=O)NCC2CCCO2)c2ccccc21 (stereo unspecified)	–	-11.7	-5.87% (inactive)	–
OC1(c2ccccc2)CCN(Cc2ccccc2)C2CCCCC21 (stereo unspecified)	–	-0.282	-16.4% (inactive)	–
CCc1nccn1S(=O)(=O)c1cc(OC)ccc1OC	inactive	–	–	–
Cc1cccc(N(CC(N)=O)C2SC(=O)NC2=O)c1 (stereo unspecified)	–	8.77	-0.47% (inactive)	–
CN(CC(=O)Nc1ccc(Cl)cc1)C(=O)c1cc(-c2cccs2)nn1-c1ccccc1	–	15.7	16.7% (inactive)	–
COC(=O)[C@@]12CCCCN1[C@H](c1ccc(SC3CCCCC3)cc1)[C@H]1C(=O)N(C)C(=O)[C@H]12	inactive	–	–	–
CC(=O)NNC(=O)CCn1c2c(c3ccccc31)CCCC2	–	1.32	-7.9% (inactive)	–
O=C(CCCc1ccccc1)N1CCc2ccccc21	–	4.72	3.79% (inactive)	–
COc1ccc(NC(=S)N2CCC(C(=O)c3ccc(OC)cc3)CC2)cc1	–	-17.6	10.2% (inactive)	–
CN(C)S(=O)(=O)c1ccc(N2CCCC2)c(C(=O)Nc2ccccc2F)c1	–	25.2	14.2% (inactive)	–
COc1ccc(C(=O)OCC(=O)Nc2cc(C)c(C)cc2[N+](=O)[O-])cc1	–	-12.7	19.5% (inactive)	–

Compound	outcome	cell number change [%]	lipid storage change, negative = inhibition	Potency
O=C(N/C(=C/c1cccnc1)C(=O)N1CCOCC1)c1ccco1	inactive	0.681	–	–
CCOCCCNC(=O)Cn1cc2c(n1)CCCC2	–	13.2	-2.58% (inactive)	–
O=C(NNC(=O)c1ccc2ccccc2n1)c1ccc(O)cc1	–	-5.74	13% (inactive)	–
O=C(Nc1ccc(Cl)cc1N1CCOCC1)C1CC1	–	-0.587	-18.3% (inactive)	–
CCCc1cc(=O)oc2cc(OCC(=O)NCCc3c[nH]c4ccc(OC)cc34)ccc12	–	-12	–	8.2 µM (active)
CCC1(c2ccc(F)cc2)NC(=O)N(CC(=O)c2cc(C)n(C3CC3)c2C)C1=O (stereo unspecified)	inactive	-20.6	–	–
CCCn1c(N)c(C(=O)CN(C)CC(=O)Nc2ccccc2C(F)(F)F)c(=O)[nH]c1=O	–	-17.2	–	7.31 µM (active)
O=C1C=C(NCCN2CCOCC2)CC(c2ccccc2)C1 (stereo unspecified)	–	-2.43	27.3% (inactive)	–
Cn1c(=O)c2c(nc(NCc3ccco3)n2CC(O)CO)n(C)c1=O (stereo unspecified)	–	9.76	-6.18% (inactive)	–
O=C(CN1C(=O)/C(=C2\SC(=S)N(C3CCS(=O)(=O)C3)C2=O)c2ccccc21)Nc1ccccc1 (stereo unspecified)	–	-3.03	3.37% (inactive)	–
Cc1ccccc1CN1C[C@@H]2C[C@@H](c3cnc(N4CCOCC4)s3)N3CCC[C@@]23C1=O	–	3.26	-17.2% (inactive)	–
COc1ccc(N=Nc2ccc3ccccc3c2)c(O)c1	–	-14.1	–	4.11 µM (active)
CC(=O)Nc1ccc(-n2c(C)nc(=O)c(-c3ccccc3)c2C)cc1	–	13.2	–	13 µM (active)
Cc1nc2ccccn2c1C(=O)NNC(=O)Nc1ccccc1	–	–	-3.05% (inactive)	–
O=C(C1CC(=O)N(c2ccc(Cl)cc2)C1)N1CCC(c2nc3ccccc3[nH]2)CC1 (stereo unspecified)	–	–	2.22% (inactive)	–
CC(C)n1cnc2c(Nc3cccc(Cl)c3)nc(NCCCO)nc21	–	1.01	-22.1% (inactive)	–
Cc1cc2[nH]c(=O)c(=O)[nH]c2cc1S(=O)(=O)Nc1cccc(C)c1C	–	-1.15	14.4% (inactive)	–
CCOc1ccc(CCNC(=O)c2ccccc2OCc2c(C)noc2C)cc1OCC	–	4.08	5.43% (inactive)	–
O=C(CN1C(=O)NC2(CCc3ccccc32)C1=O)c1ccc(Br)cc1 (stereo unspecified)	–	-20.3	-18.9% (inactive)	–
Cc1cccc(C(=O)Nc2sc3c(c2C#N)CCCCC3)c1	–	-20.2	-3.22% (inactive)	–
COc1ccc(CCNC(=O)C2CCN(C(=O)c3ccc(Cl)cc3)CC2)cc1	inactive	-13.5	–	–
